This is an account of results in PubChem BioAssay AID743445 (Broad Institute, 2014).

The inhibition is the relative decrease from the control value, in per cent.

Hit rate of the full screen: of about 310,000 compounds, about 1,700 (0.55%) were called active. Shown is part of a subset that was picked to be rich in actives. Unmarked numbers belong to inactive results. Rule as the data show it: active = inhibition above about 50%; inactive = the rest.

Histone-lysine N-methyltransferase NSD2 (Homo sapiens), sequence (O96028 whole entry, looked up): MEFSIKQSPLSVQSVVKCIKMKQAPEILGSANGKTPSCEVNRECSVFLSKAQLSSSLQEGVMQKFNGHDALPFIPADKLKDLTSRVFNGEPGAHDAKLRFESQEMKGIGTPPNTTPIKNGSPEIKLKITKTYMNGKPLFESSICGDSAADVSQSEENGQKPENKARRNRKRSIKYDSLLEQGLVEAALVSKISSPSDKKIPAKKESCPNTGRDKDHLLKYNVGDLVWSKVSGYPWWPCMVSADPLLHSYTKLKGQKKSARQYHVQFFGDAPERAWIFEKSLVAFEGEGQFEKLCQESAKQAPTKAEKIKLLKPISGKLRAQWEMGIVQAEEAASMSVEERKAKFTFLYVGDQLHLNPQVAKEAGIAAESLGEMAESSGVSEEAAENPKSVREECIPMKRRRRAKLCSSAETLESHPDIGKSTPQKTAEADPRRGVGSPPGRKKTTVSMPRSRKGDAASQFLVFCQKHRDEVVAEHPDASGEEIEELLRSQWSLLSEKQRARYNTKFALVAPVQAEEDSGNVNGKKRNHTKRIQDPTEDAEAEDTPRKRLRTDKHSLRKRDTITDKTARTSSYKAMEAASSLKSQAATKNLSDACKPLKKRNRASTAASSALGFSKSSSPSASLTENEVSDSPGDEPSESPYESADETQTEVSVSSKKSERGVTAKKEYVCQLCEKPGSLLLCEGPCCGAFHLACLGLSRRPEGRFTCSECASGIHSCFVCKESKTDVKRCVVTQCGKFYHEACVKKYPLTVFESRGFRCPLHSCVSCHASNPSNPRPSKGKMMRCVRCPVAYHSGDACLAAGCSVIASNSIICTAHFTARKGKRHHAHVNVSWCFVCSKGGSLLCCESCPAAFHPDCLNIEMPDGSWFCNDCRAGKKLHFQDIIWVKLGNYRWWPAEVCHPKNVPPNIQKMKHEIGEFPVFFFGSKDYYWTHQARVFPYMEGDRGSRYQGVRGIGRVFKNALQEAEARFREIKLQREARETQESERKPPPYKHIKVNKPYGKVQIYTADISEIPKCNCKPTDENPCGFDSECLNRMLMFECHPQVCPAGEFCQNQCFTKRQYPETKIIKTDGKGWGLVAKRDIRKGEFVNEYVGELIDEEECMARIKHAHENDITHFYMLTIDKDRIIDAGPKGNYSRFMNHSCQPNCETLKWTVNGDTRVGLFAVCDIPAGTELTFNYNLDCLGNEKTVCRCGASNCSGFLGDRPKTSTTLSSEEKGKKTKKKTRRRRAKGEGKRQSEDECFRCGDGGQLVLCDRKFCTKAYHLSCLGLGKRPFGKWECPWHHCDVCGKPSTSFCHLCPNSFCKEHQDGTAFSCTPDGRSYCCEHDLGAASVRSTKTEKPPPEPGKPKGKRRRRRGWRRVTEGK

This test has as its target Histone-lysine N-methyltransferase NSD2 (Homo sapiens) (UniProt O96028). Description: blockers of NSD2 lysine methylation activity – biochemical, AlphaScreen, single concentration, set 2, primary screen (AID 743445). Conditions: NSD2 peptide methylation, 120 min, at 12.5 µM, hits give high values. (In general: Alpha assays give light when donor and acceptor beads are brought close together.)
As to `CCOC(=O)N1CCN(CCC(=O)Nc2ccccc2)CC1`, the inhibition is -3.41%.
Next, `Cc1cccc(OCCC(=O)Nc2ccccc2C(N)=O)c1`: 93.5% (active).
With `COc1cccc(CSc2nnc(-c3cccnc3)n2Cc2ccccc2)c1`, the inhibition was 2.07%.
Next, `CC(=O)Oc1ccc2c(c1)C(=O)c1ccccc1C2=O`: 4.31%; `CC1CCN(c2ccc(C(=O)O)cc2NS(=O)(=O)c2ccc(Br)s2)CC1`: 1.4%.
Next, `C/C(=N/NC(=O)CCc1ccccc1)c1ccco1`: 51.2% (active); `S=C(NCc1ccc2c(c1)OCO2)NCc1ccco1`: 4.85%.
`O=C(CNC(=O)c1ccccc1)Oc1ccc([N+](=O)[O-])cc1`: the inhibition was 53.4% (active).
Next, `CC1(Oc2ccc(Cl)cc2)CCN(Cc2csc3ccccc23)C1` (configuration not stated): -2.85%.
Consider `COCCn1c(C)cc(C(=O)CSc2nc3ccccc3c(=O)n2C(C)COC)c1C` (configuration not stated), for which the inhibition was 1.34%.
Next, `Clc1ccc(C2=CSC3=Nc4cccc5cccc(c45)N23)cc1`: 125% (active); `O=S(=O)(Nc1ccc(C(O)(C(F)(F)F)C(F)(F)F)cc1)c1ccc(-c2ccccn2)s1`: 11.8%.
Next, `CCN(CC)CCn1c2ccc(Cl)cc2c2nc(C)sc21`: 14.7%.
Next, `CS(=O)(=O)N(CC(=O)NCc1ccco1)c1ccc2c(c1)OCO2`: 65.1% (active); `COc1cc(C(=S)NC2CCCCC2)ccc1O`: 6.51%.
For `O=C(CSc1nnc(-c2cccc(Cl)c2)n1Cc1ccco1)Nc1ccc(OCc2ccccc2)cc1`, the inhibition was -1.47%.
Next, `Cc1c(NC(=O)Nc2ccccc2)cccc1[N+](=O)[O-]`: -2.18%; `C=CCc1cccc2cc(C(=O)Nc3ccc(NC(C)=O)cc3)c(=O)oc12`: 52.4% (active).
Next, `COc1ccc(-c2cc(-c3nnc(SCc4ccc([N+](=O)[O-])cc4)n3N)[nH]n2)cc1`: -2.18%; `CCOC(=O)[C@]12CCCC=C1N(CCC1=CCCCC1)C(=O)[C@H](CC(=O)NCCCCc1ccccc1)C2`: 1.69%.
Turning to `Cc1cc(=O)[nH]c(SCC(=O)Nc2ccc(F)cc2F)n1`, the inhibition was -12.4%.
Next, `CC(=O)NC(=S)NNC(=O)c1ccc(Br)cc1`: -3.53%.
Next, `CCCCN(C=O)c1c(CC)nc2c(OCc3ccccc3C(=O)OC)cccn12`: 2.37%; `CN(C(=O)CN1C(=O)S/C(=C\c2ccccc2F)C1=O)C1CCS(=O)(=O)C1` (configuration not stated): 71.1% (active); `CCN(CC)S(=O)(=O)c1ccc(N2CCN(C)CC2)c(NC(=O)Nc2ccccc2F)c1`: 78.4% (active).
With `COc1cccc(N2CCN(CC(=O)N(C)Cc3ccc(F)cc3)CC2)c1`, the inhibition was 2.97%.
Next, `O=C(NCc1cccnc1)c1cc(C2CCCN(C(=O)CCCc3ccccc3)C2)on1` (configuration not stated): -1.28%; `Cc1ccc(-c2nnc(SCC(=O)Nc3ccc(Oc4ccccc4)cc3)n2Cc2ccco2)cc1`: 0.417%.
Next, `COc1ccc(S(=O)(=O)/N=C2\C=C(NS(=O)(=O)c3ccccc3)C(=O)c3ccccc32)cc1`: 116% (active); `COC(=O)c1c(-c2cccs2)csc1NC(=O)CSc1ncnc2sc(C)c(C)c12`: -3.04%; `O=S(=O)(c1ccccc1)N1CCC(c2nc3ccccc3o2)CC1`: -2.44%.
Consider `CCOC(=O)c1ccccc1OC(=O)Oc1ccccc1C(=O)OCC`, for which the inhibition was -0.93%.
Next, `O=C(CSc1nc2ccccc2s1)N=Nc1c(O)[nH]c2ccccc12`: 2.59%.
Next, `C[C@H]1CCC/C=C/C(=O)c2c(O)cc(O)cc2CC(=O)O1`: 5.2%; `CN(C(=O)CCN1C(=O)/C(=C/c2ccccc2F)SC1=S)C1CCS(=O)(=O)C1` (configuration not stated): -1.43%.
Next, `O=C(CN1CCC(O)(c2ccccc2)CC1)Nc1ccc2c(c1)OCCO2`: -3.29%; `COc1cc(C(=O)Nn2c(O)c(C3=c4ccccc4=NC3=O)sc2=S)ccc1O`: 51.8% (active); `Cc1ccc(Nc2ncnc3c2cnn3C)c(C)c1`: -0.415%.
`O=C(Cn1cc(C(F)(F)F)ccc1=O)Nc1ccc2c(c1)OCCO2`: the inhibition was 58% (active).
Take `O=C(NCCCn1ccnc1)C1CCCN(S(=O)(=O)c2cc(Cl)ccc2Cl)C1` (configuration not stated): the inhibition was -2.69%.
Next, `COc1cc(C(=O)Nn2c(CC(C)C)nc3ccccc3c2=O)cc(OC)c1OC`: -1.2%; `CC(=O)c1ccc(Nc2nc(C(N)c3ccccc3)cs2)cc1` (configuration not stated): -2.82%; `COC(=O)CC1CCc2cc(C)cc(C(CC(C)C)NC(=O)[C@H](CC(C)C)NC(=O)OCc3ccccc3)c2O1` (some centres not stated): -2.73%.
Next, `CCOc1cc(NC(=S)NCCCOC)c(OCC)cc1NC(=O)c1ccco1`: 1.89%; `Cc1ccc(-n2c(COc3ccccc3)nnc2SCC(=O)Nc2ccc3c(c2)OCCO3)cc1`: 5.45%.
Next, `COCCNC(=O)Nc1ccc2nc(-c3ccco3)c(-c3ccco3)nc2c1`: 104% (active).
As to `O=c1[nH]c(CN2CCOCC2)nc2cc(Cl)ccc12`, the inhibition is 108% (active).
Take `COc1ccc(S(=O)(=O)NC(C)C)cc1C(=O)NC1CCCCC1`: the inhibition is 0.027%.
Consider `Cc1ccc(-n2c(SCC(=O)Nc3ccc(S(=O)(=O)Nc4nccs4)cc3)nnc2-c2cccnc2)cc1`, for which the inhibition was 6.22%.
Regarding `O=C(NS(=O)(=O)c1cccs1)[C@H]1O[C@@H](n2ccc(=O)[nH]c2=O)[C@H](O)[C@@H]1O`, the inhibition was 0.413%.
As to `Cc1ccc(S(=O)(=O)N(C)C)cc1NC(=O)COC(=O)/C=C/c1cccs1`, the inhibition is 0.889%.
Next, `O=C(Nc1cccnc1Cl)c1cc(-c2cccc(Cl)c2)on1`: -7.36%; `CC(C)(C)c1ccc(CSc2nnc(-c3cccs3)o2)cc1`: -3.66%.
Turning to `Cc1nc2c(OCc3cccc(Cl)c3)cccn2c1N(C)CC1CC1`, the inhibition was 1.55%.
With `Cc1ccccc1S(=O)(=O)NC(=O)C1(C)CCN1C(=O)C1(c2ccccc2)CCCC1` (configuration not stated), the inhibition is -0.963%.
As to `Cc1coc2c(O)cc3c(c12)OC1(N2CCCCC2)C(=O)NCCCC31` (configuration not stated), the inhibition is 75.1% (active).
Take `Cc1ccnc(N2CCCC(C(=O)NC3CC3)C2)n1` (configuration not stated): the inhibition was -1.73%.
For the compound `CCOC(=O)c1nnn(-c2nc(OC)nc(N(C)C)n2)c1-c1ccccc1`, the inhibition is -2.39%.
As to `O=C(C1CCN(S(=O)(=O)c2ccccc2)CC1)N1CCN(C2CCCCC2)CC1`, the inhibition is 0.491%.
In the case of `O=C(CN1CCOCC1)N/N=C/c1ccc(-c2ccc(Br)cc2)o1`, the inhibition was 4.03%.
On to `CCOC(=O)C(=O)N(Cc1ccccc1)c1ccccc1C(=O)Nc1cc(OC)ccc1OC`, for which the inhibition was 3.11%.
In the case of `CC(C)Nc1nc(NCCOc2ccccc2Cl)c2sccc2n1`, the inhibition was 2.58%.
With `CC1(C(=O)Nc2cccc3c2CCCC3)CCN1C(=O)CCc1ccc(Cl)cc1Cl` (configuration not stated), the inhibition was -2.57%.
With `CCOC(=O)c1c(C)[nH]c(C)c1S(=O)(=O)N(C)CC(=O)Nc1ccccc1C`, the inhibition was 2.08%.
Take `C=CCc1cccc2cc(C(=O)NC3CCCC3)c(=O)oc12`: the inhibition was -2.76%.
Next, `CCOC(=O)C1=C(C)NC2=C(C(=O)CC(C)(C)C2)C1c1ccc2c(c1)OCO2` (configuration not stated): 15.9%.
As to `COc1ccc(CSc2nnc(-c3cccc(C)c3)n2C)cc1`, the inhibition is 0.584%.
Next, `O=C(O)c1ccccc1/C=N/Nc1ccc(S(=O)(=O)Nc2ccc(Cl)cc2)cc1[N+](=O)[O-]`: 14.9%; `CCOc1ccccc1Nc1nnc(SCC(=O)Nc2cc(C)on2)s1`: -5.24%.
For `CC(=O)c1cc(-c2ccccc2)n(CCC(=O)NC2CCCCCC2)c1C`, the inhibition is 1.47%.
Next, `O=C(NCc1ccccc1)[C@@H]1CCCN1C(=O)[C@@H](NS(=O)(=O)c1ccc(F)cc1F)C1CCCCC1`: -1.37%; `COC(=O)CCCCC1=CCC2C(=O)C=C(O)C2C1` (configuration not stated): 62.2% (active); `O=C(Cc1cccs1)Nc1nnc(C2CC2)s1`: 3.72%.
Next, `Cc1sc2ncnc(SCC(=O)Nc3ccc(CN4CCCC4)cc3)c2c1C`: 56.5% (active).
Consider `CCCC(=O)N1CCC1(C)C(=O)NCc1ccc(C(C)C)cc1` (configuration not stated), for which the inhibition was 0.789%.
On to `O=C1Nc2cc(C(=O)N3CCC(N4CCCCC4)CC3)ccc2S/C1=C\c1ccccc1`, for which the inhibition is 50.2% (active).
Consider `CCOC(=O)C1(Cc2ccccc2)CCN(Cc2cn(C(C)=O)c3ccccc23)CC1`, for which the inhibition was 3.51%.
Next, `CCc1ccccc1NC(=O)CSc1nnc(-c2cccs2)o1`: 3.02%.
Next, `CC(C)(C)CC(=O)Nc1nnc(SCC(=O)NCc2cccs2)s1`: 63.2% (active).
Turning to `O=C1C=CC(=O)N1c1ccc(N2CCCCC2)cc1`, the inhibition was 51.2% (active).
Next, `O=C(CSc1nnc(-c2ccccc2O)o1)NC1CCCCC1`: 55.7% (active); `CC(NCc1ccco1)C(=O)N1CCCCC1` (configuration not stated): 0.508%; `Cc1occc1-c1nnc(SCC(=O)NC2CCCCC2)o1`: 0.775%.
With `COC(=O)c1nc(NC(=O)c2ccc(C(C)(C)C)cc2)n[nH]1`, the inhibition is -1.33%.
Regarding `Cc1cc(C)cc(NC(=O)N2CCC(N(C)CCC(C)C)CC2)c1`, the inhibition was 6.38%.
Turning to `COc1cccc(-c2ccc3c(c2)N(Cc2ccccc2OC)C(=O)C(C)S3)c1` (configuration not stated), the inhibition was -0.375%.
For `O=C(Cc1cccs1)Nc1nnc(SCc2ccc(F)cc2)s1`, the inhibition was 0.676%.
Take `O=C(CN1CCC(NC(=O)NCc2ccccc2)CC1)Nc1ccc2c(c1)OCCO2`: the inhibition was -3.14%.
As for `CCOc1ccc(C(CC(=O)O)NC(=O)Cc2ccccc2)cc1OC` (configuration not stated), the inhibition was 0.638%.
For `Cc1ccnc(N2CCC(C(=O)NC3CCCCCC3)CC2)n1`, the inhibition was 90.5% (active).
Next, `COc1ccc(CCc2nc(-c3cccs3)no2)cc1`: -6.21%; `CN1CCN(c2ccc(S(=O)(=O)N3CCCCC3)cc2NC(=O)Cc2ccccc2F)CC1`: 1.27%.
